{"source": "PubChem BioAssay AID720524", "about": "(National Center for Advancing Translational Sciences (NCATS), 2013)", "note": "About 1,000 (71%) of roughly 1,400 compounds were called active. Roughly 12% stayed inconclusive and do not appear here. Calls follow the shape of the dose curve; as a rule, active = well fitted inhibition curve with a large enough effect; inconclusive = small, poorly fitted or top-dose-only effect; inactive = no such curve, though single readings can be large or run the other way. The set was probably picked from earlier hits. These entries were drawn from the full list. A structure can be active in one record and inactive in another. Potency is read from the fitted curve at half-maximal effect.", "data": [{"assay": "Nrf2 qHTS screen for inhibitors: Nrf2 A549 ARE-Fluc Confirmation Assay for Hit Validation; also: nearly all actives have a fitted effect of over 65% in size", "settings": "A549 ARE-firefly luciferase reporter, luminescence; series mostly up to 46.1 µM", "source_text": "Nrf2 is a transcription factor that maintains cellular redox homoestasis and protects cells from xenobiotics. Nrf2 binds to the antioxidant response element (ARE) to induce gene expression of a broad spectrum of genes that encode for antioxidants. […] Finding a small molecule that act as an inhibitor of Nrf2 function would represent a novel therapeutic target that could lead to improvement in survival of patients undergoing chemo- and/or radio- therapy.\nIn collaboration with the Biswal laboratory, a cell based, luminescence assay (BugLite) was developed to detect the Nrf2 activity using the A549 ARE_Fluc cells (AID 493153). This assay was coupled with a fluorescence based (CellTiter Fluor) cytotoxicity assay to identify and exclude toxic compounds. This coupled assay was used to evaluate selected compounds for hit validation. The data herein is the result of the BugLite assay where decrease in luminescence signal = inhibition of Nrf2 activation. Inhibition is the desired outcome for this assay.\nNIH Chemical Genomics Center [NCGC]\nNIH Molecular Libraries Probe Centers Network [MLPCN]\nAssay Submitter (PI): Shyam Biswal, Johns Hopkins University\n[1] Shibata T., et al., Genetic alteration of Keap1 confers constitutive Nrf2 activation and resistance to chemotherapy in gallbladder cancer. Gastroenterology, 2008.\n[2] Sjoblom T., et al., The consensus coding sequences of human breast and colorectal cancers. Science, 2006.\nFive uL of cell suspension was dispensed into 1536-well white TC-treated plate using the Kalypsys dispenser to achieve a density of 5000 cells/well in all columns except column 1. The plates were incubated at 37deg C at 5% CO2 for 2 hours before 23 nL of compounds were added with the Kalypsys pin tool equipped with a 1,536-pin array. The control compounds Budesonide and Staurosporine were added at a concentration of 2mM. Budesonide was also added as a 1:10 titration, starting at 200uM, to achieve the dose-response control signal. The plates were incubated for 18-24 hour at 37deg C, 5% CO2 followed by a 5ul addition of 5% FBS OPTI-MEM growing media in column 1 as negative control. One microliter of 5x CellTiter Fluor (Promega) was added to each well and the assay plates were incubated at 37deg C, 5% CO2 for 30 minutes. The fluorescence signal was read using the PerkinElmer ViewLux plate reader (Ex = 405 nm /Em = 525 nm) for a 3 second exposure. After the signal was taken, 3 uL of 3x BugLite was dispensed into all wells. The plates were then incubated at room temperature for 15 minutes. A second ViewLux read (40 sec exposure) was performed to detect the luminescence signal. Cytotoxicity was assessed through the first fluorescent read while biochemical activity against Nrf2 was measured in the luminescent read. The data was normalized to the positive and negative controls.", "values": [{"molecule": "O=C(Nc1ccc(Br)cn1)C1CCN(S(=O)(=O)c2cccs2)CC1", "Potency": "5.8 µM (active)"}, {"molecule": "O=C(CSc1nnc2c(n1)[nH]c1ccccc12)NC1CCCCC1", "Potency": "2.31 µM (active)"}, {"molecule": "CN(Cc1cccnc1)C(=O)c1cc(COc2ccc3ncccc3c2)on1", "Potency": "5.8 µM (active)"}, {"molecule": "CCC(C)(C)c1ccc(Oc2ccc(NC(=O)COC(=O)C3=COCCO3)cc2)cc1", "Potency": "10.3 µM (active)"}, {"molecule": "CCCOc1ccc(C(=O)Nc2ccc3oc(-c4cccc(Cl)c4Cl)nc3c2)cc1", "Potency": "16.4 µM (active)"}, {"molecule": "O=C1C=C(c2ccnc3cc(Cl)ccc23)C[C@@H](c2ccc3c(c2)OCO3)C1", "Potency": "7.31 µM (active)"}, {"molecule": "COc1ccc(CC(=O)Nc2nc(-c3ccc(F)c(F)c3)cs2)cc1OC", "Potency": "5.8 µM (active)"}, {"molecule": "CCCCNc1nc2c(c(=O)n(C)c(=O)n2C)n1Cc1cccc(OC)c1", "Potency": "9.2 µM (active)"}, {"molecule": "COc1ccc(CCNC(=O)c2ccc(CS(=O)(=O)c3ccc(Br)cc3)o2)cc1OC", "Potency": "14.6 µM (active)"}, {"molecule": "Cc1ccc(NS(=O)(=O)c2cccs2)cc1S(=O)(=O)N1CCCCCC1", "Potency": "inactive"}, {"molecule": "CC(=O)N1c2ccc(S(=O)(=O)N3CCCC(C(=O)Nc4cccc(Cl)c4)C3)cc2CC1C", "note": "(stereo unspecified)", "Potency": "11.6 µM (active)"}, {"molecule": "Cc1ccc(NC(=O)C2CC(=O)N(c3ccc4c(c3)OCCO4)C2)cc1S(=O)(=O)N1CCCCCC1", "note": "(stereo unspecified)", "Potency": "20.6 µM (active)"}, {"molecule": "CC(=O)N1CCCc2cc(S(=O)(=O)N3CCCC(C(=O)N4CCN(c5cccc(Cl)c5)CC4)C3)ccc21", "note": "(stereo unspecified)", "Potency": "7.31 µM (active)"}, {"molecule": "CC(=O)N1c2ccc(S(=O)(=O)N3CCCC(C(=O)NCc4ccc(Cl)cc4)C3)cc2CC1C", "note": "(stereo unspecified)", "Potency": "7.31 µM (active)"}, {"molecule": "Cc1c(Cl)cccc1NC(=O)Cn1cc(C(=O)c2cccs2)c2ccccc21", "Potency": "5.8 µM (active)"}, {"molecule": "CCOC(=O)c1cnc(-n2nc(C)cc2C)nc1NNc1cc(C)nc(-c2ccccc2)n1", "Potency": "5.17 µM (active)"}, {"molecule": "CCNS(=O)(=O)c1ccc(CCC(=O)N2CCN(c3cc(Cl)ccc3C)CC2)cc1", "Potency": "23.1 µM (active)"}, {"molecule": "CC1(C)CC(N2CCN(C(c3ccccc3)c3ccccc3)CC2)=CC(=[N+]2CCCCC2)C1", "Potency": "4.61 µM (active)"}, {"molecule": "CC1(C)O[C@@H]2CC3C4C[C@H](F)C5=CC(=O)C=CC5(C)C4C(O)CC3(C)[C@]2(C(=O)CO)O1", "note": "(stereo partly specified)", "Potency": "0.0082 µM (active)"}, {"molecule": "c1ccc(C(=NNc2nc3ccccc3s2)c2ccccn2)cc1", "Potency": "11.6 µM (active)"}, {"molecule": "Cc1cccc(N2CCN(C(=O)CCS(=O)(=O)c3ccc4c(c3)NC(=O)C(C)S4)CC2)c1C", "note": "(stereo unspecified)", "Potency": "18.4 µM (active)"}, {"molecule": "COCCn1c(SCC(=O)Nc2ccccc2F)nc2c(c1=O)SCC2", "Potency": "inactive"}, {"molecule": "Cc1oc2c(F)c(F)c(F)c(F)c2c1S(=O)(=O)Nc1cccc(C(F)(F)F)c1", "Potency": "14.6 µM (active)"}, {"molecule": "COc1ccc(C(=O)C[n+]2ccc(N)c(C)c2C)cc1", "Potency": "6.51 µM (active)"}, {"molecule": "O/N=C(\\C[n+]1ccccc1)c1ccc(Br)cc1", "Potency": "6.51 µM (active)"}, {"molecule": "Cc1ccc(S(=O)(=O)N2CCN(c3ncnc4ccccc34)CC2)cc1", "Potency": "7.31 µM (active)"}, {"molecule": "O=C(CN1C(=O)c2ccccc2S1(=O)=O)N1CCc2ccccc21", "Potency": "3.66 µM (active)"}, {"molecule": "C[n+]1ccc(/C=C/c2c[nH]c3ccccc23)cc1", "Potency": "1.46 µM (active)"}, {"molecule": "O=c1[nH]c(SCc2cccc(F)c2)nc2ccccc12", "Potency": "inactive"}, {"molecule": "CC1CCN(S(=O)(=O)c2ccc(NC(=O)C3CC(=O)N(c4ccccc4)C3)cc2)CC1", "note": "(stereo unspecified)", "Potency": "inactive"}, {"molecule": "COc1cccc(-c2nnc(NC(=O)c3ccc(S(=O)(=O)N(CC(C)C)CC(C)C)cc3)o2)c1", "Potency": "2.59 µM (active)"}, {"molecule": "CCC(C)N1C(=O)S/C(=C/c2ccc(Sc3nc4ccccc4[nH]3)o2)C1=O", "note": "(stereo unspecified)", "Potency": "20.6 µM (active)"}, {"molecule": "Brc1c(CSc2nncc3ccccc23)nc2ccccn12", "Potency": "6.51 µM (active)"}, {"molecule": "COc1ccc(CCNc2cc(N3CCN(C(=O)c4ccccc4OC)CC3)ccc2[N+](=O)[O-])cc1OC", "Potency": "4.11 µM (active)"}, {"molecule": "COc1ccc(OC)c(Cc2cnc3nc(N)nc(N)c3c2C)c1", "Potency": "9.2 µM (active)"}, {"molecule": "CCCOc1ccc(Cc2c(Cl)nc(SC)nc2NC)cc1", "Potency": "6.51 µM (active)"}, {"molecule": "CC(C)Cn1c(N)c(C(=O)COC(=O)CN2C(=O)C3CC=CCC3C2=O)c(=O)n(C)c1=O", "note": "(stereo unspecified)", "Potency": "5.8 µM (active)"}, {"molecule": "Cn1nccc1C(=O)NC1CCCc2c1cnn2-c1ccc(F)cc1F", "note": "(stereo unspecified)", "Potency": "2.59 µM (active)"}, {"molecule": "O=C(CCC(=O)N1CCN(S(=O)(=O)c2ccc(Cl)cc2)CC1)NCc1cccc(C(F)(F)F)c1", "Potency": "8.2 µM (active)"}, {"molecule": "Cc1csc[n+]1CCC1CCCCC1", "Potency": "9.2 µM (active)"}, {"molecule": "Cc1ccc(S(=O)(=O)N2C[C@@H]3CCCC[C@@H]3[C@@H](C)[C@H]2c2cn(Cc3ccccc3)c3ccc(F)cc23)cc1", "Potency": "5.17 µM (active)"}, {"molecule": "OCCCNc1nccc(-c2cc(Nc3cccc(Cl)c3)ncn2)n1", "Potency": "1.46 µM (active)"}, {"molecule": "CCCCCCCCn1c2c(c(=N)c3c1CCC3)CCCC2", "Potency": "6.51 µM (active)"}, {"molecule": "O=C(CC(O)(C(F)(F)F)C(F)(F)F)Nc1ccc(Cl)c(Cl)c1", "Potency": "2.59 µM (active)"}, {"molecule": "CC(C)(C)n1ncc2c(=O)n(Cc3ccc(C(=O)c4ccccc4)cc3)cnc21", "Potency": "1.3 µM (active)"}, {"molecule": "CC(C)(C)c1ccc(Oc2ccc(N)cc2)cc1", "Potency": "5.17 µM (active)"}, {"molecule": "CC(=O)Nc1ccc(Nc2c3ccccc3nc3ccccc23)cc1", "Potency": "1.64 µM (active)"}, {"molecule": "CC(=NNC(=S)N1CCCCCC1)c1ccccn1", "Potency": "2.59 µM (active)"}, {"molecule": "N#CC(C#N)=CN=c1ccn(Cc2ccc(Cl)cc2Cl)cc1", "Potency": "4.11 µM (active)"}, {"molecule": "O=C(Nc1ccncc1)c1c(F)cccc1F", "Potency": "10.3 µM (active)"}, {"molecule": "CCCN(c1ccc(C(C)C)cc1)S(=O)(=O)c1c(C)[nH]c(=O)[nH]c1=O", "Potency": "inactive"}]}]}
